The subject of one test is NIH3T3. The test is described as follows: Cytotoxic Profiling of Annotated Libraries Using Quantitative High-Throughput Screening (AID 1296008). Further: nearly all actives have a fitted effect of over 60% in size. The following applies: Five cell lines viability, CellTiter-Glo ATP luminescence, 48-72 h; max response: active compounds read low. The gist of the method:
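Compounds were pin-transferred onto cells and incubated 48 or 72 hr at 37 degree Celsius, 95% humidity. CellTiter-Glo was added, plates sat 10 min at room temperature, then ATP-coupled luminescence was imaged as the viability read-out.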
(In general: ATP-based viability assays read luminescence as a measure of living cells.)

The subject of the next test is HACAT. The test can be described thus: qHTS assay to identify novel small-molecules to repurpose for Merkel cell carcinoma treatment (AID 1296009). Further: nearly all actives have a fitted effect of over 60% in size. Further: potency means the concentration at half of the fitted maximal effect. Particulars: MCC and control cell lines, CellTiter-Glo viability, 72 h; at 44.8 µM (top of the series) unless noted. The essentials: (§1)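 Cells exposed to NPC (8-point) and MIPE (11-point) compound dilutions for 72 hr at 37 degree celsius; viability read by CellTiter-Glo luminescence, normalized to no-cell and DMSO in-plate controls.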
On the technique in general: In qHTS, concentration-response curves come from the screen itself.

Test [1] has as its system HEK293T. The test is described as above. The following applies: MCC and control cell lines, CellTiter-Glo viability, 72 h; at 44.8 µM (top of the series) unless noted. The gist of the method:
as §1

Another test deals with MKL-1. The description is as above. The following applies: MCC and control cell lines, CellTiter-Glo viability, 72 h; series mostly up to 46 µM. The gist of the method: as §1
The next test has as its system MKL-2. The test is described as above. The following applies: MCC and control cell lines, CellTiter-Glo viability, 72 h; series mostly up to 46 µM. The essentials: as §1
In another test the test system is C33A. The test can be described thus: Primary qHTS to identify gynecologic anti-cancer compounds using libraries of approved drugs and bioactive compounds (AID 1345084). Further: nearly all actives have a fitted effect of over 55% in size. Particulars: Gynecologic cancer cell panel viability, ATPlite luminescence, 48 h; series mostly up to 57.5 µM. The essentials: (§2)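 Cells, 1,000 per well, were allowed to settle for 16 h at 37 C before compound addition. Five concentrations were tested for 48 h, and viability was read by ATPlite luminescence after 15 min at room temperature.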

In a further test the test system is CAOV3. The description is as above. The following applies: Gynecologic cancer cell panel viability, ATPlite luminescence, 48 h; series mostly up to 57.5 µM. The gist of the method: as §2
For the next test, the system named is CASKI. The test is described as above. Particulars: Gynecologic cancer cell panel viability, ATPlite luminescence, 48 h; series mostly up to 57.5 µM. The essentials:
as §2

The next test relates to Es-2. Described as above. The following applies: Gynecologic cancer cell panel viability, ATPlite luminescence, 48 h; series mostly up to 57.5 µM. The essentials:
as §2

The subject of test [2] is Hek293T. Described as above. Particulars: Gynecologic cancer cell panel viability, ATPlite luminescence, 48 h, control line for the selectivity index; series mostly up to 57.5 µM. The essentials: as §2
For a further test, the system named is JEG-3. The test is described as above. The following applies: Gynecologic cancer cell panel viability, ATPlite luminescence, 48 h; series mostly up to 57.5 µM. The essentials:
as §2

Another test relates to OV90. The description is as above. The following applies: Gynecologic cancer cell panel viability, ATPlite luminescence, 48 h; series mostly up to 57.5 µM. The gist of the method: as §2
For a further test, the system named is PA-1. The description is as above. Particulars: Gynecologic cancer cell panel viability, ATPlite luminescence, 48 h; series mostly up to 57.5 µM. The essentials: as §2
In a further test the test system is SKOV3. Described as above. The following applies: Gynecologic cancer cell panel viability, ATPlite luminescence, 48 h; series mostly up to 57.5 µM. The gist of the method:
as §2

Another test relates to MCC-13. The test can be described thus: qHTS assay to identify novel small-molecules to repurpose for Merkel cell carcinoma treatment (AID 1296009). Further: nearly all actives have a fitted effect of over 60% in size. Further: potency means the concentration at half of the fitted maximal effect. Particulars: MCC and control cell lines, CellTiter-Glo viability, 72 h; series mostly up to 46 µM. The essentials:
as §1

In a further test the test system is MCC-26. Described as above. The following applies: MCC and control cell lines, CellTiter-Glo viability, 72 h; series mostly up to 46 µM. The essentials: as §1
Another test has as its system UISO. The test is described as above. The following applies: MCC and control cell lines, CellTiter-Glo viability, 72 h; series mostly up to 46 µM. The essentials: as §1
Another test relates to WaGa. Described as above. The following applies: MCC and control cell lines, CellTiter-Glo viability, 72 h; series mostly up to 46 µM. The essentials:
as §1

The subject of another test is HeLa. The test can be described thus: Primary qHTS to identify gynecologic anti-cancer compounds using libraries of approved drugs and bioactive compounds (AID 1345084). Further: nearly all actives have a fitted effect of over 55% in size. The following applies: Gynecologic cancer cell panel viability, ATPlite luminescence, 48 h; series mostly up to 57.5 µM. The essentials:
as §2

Values joined by “and” are separate entries in the source; they are usually repeats but may differ in a detail not shown here. Identical values can stand only once. Inconclusive results are not listed. Values without a mark were called inactive. Active and inactive are the calls of the source. The call rests on the fitted dose curve; in most records, active means well fitted curve in the direction sought with a large enough effect; inconclusive means small, poorly fitted or top-dose-only effect, or another doubt; inactive means no such curve, though single readings can be large; an effect the other way counts as inactive or inconclusive.

From PubChem BioAssay (NCATS) come the findings set out here.
On the % scale 0 is the no-effect control and ±100 the full control effect.

Turning to `COC(=O)C1=C(C)NC(C)=C(C(=O)OCC(C)=O)C1c1ccccc1[N+](=O)[O-]` (stereo not given), in the test with NIH3T3, the max response is -4.97%. In addition, the outcome with HACAT and with HEK293T [1] was inactive. Further, the Potency is 21.1 µM (active) with MKL-1 and 10.6 µM (active) with MKL-2. Further, the Potency entry in the test with C33A, with CAOV3, in the test on CASKI, in the test with Es-2, in the test with Hek293T [2] and in the test on JEG-3 was “inactive” each time. Also, the Potency result in the test on OV90, with PA-1 and in the test with SKOV3 was “inactive” in each case.

With `CC(C(=O)O)c1ccc2c(c1)[nH]c1ccc(Cl)cc12` (stereo not given), the max response in the test on NIH3T3 was 1.25% and 0.838%. In addition, the result in the test with HACAT and in the test with HEK293T [1] was inactive. Besides, the Potency result with MCC-13, in the test with MCC-26, with MKL-1, in the test on MKL-2, in the test with UISO and in the test with WaGa was “inactive” throughout. The Potency entry in the test on C33A, in the test with CAOV3, with CASKI, with Es-2, in the test on HeLa and in the test on Hek293T [2] was “inactive” in each case. For the same molecule, the Potency result in the test on JEG-3, with OV90, in the test with PA-1 and with SKOV3 was “inactive” throughout.

Regarding `COc1cc2c3cc1Oc1cc(ccc1O)C[C@@H]1c4c(cc(OC)c(O)c4Oc4ccc(cc4)C[C@@H]3N(C)CC2)CC[N+]1(C)C`, the max response in the test with NIH3T3 was 4.48%. Moreover, the result with HEK293T [1] was inactive. Further, the Potency result with MCC-13, in the test on MKL-1, in the test with MKL-2, in the test on UISO, in the test with WaGa and in the test on C33A was “inactive” in each case. Also, the Potency entry with CAOV3, in the test on CASKI, in the test with Es-2, in the test on HeLa, with Hek293T [2] and in the test with JEG-3 was “inactive” in each case. In addition, the Potency entry in the test on OV90, with PA-1 and with SKOV3 was “inactive” throughout.

Take `CS(=O)(=O)c1ccc(-n2nc(C(F)(F)F)cc2-c2ccc(F)cc2)cc1`: the max response in the test with NIH3T3 was -2.48%. The result with HACAT was inactive. Besides, the Potency result with C33A, in the test on CASKI, in the test on Es-2, with HeLa, in the test with Hek293T [2] and in the test with JEG-3 was “inactive” in each case. For the same molecule, the Potency entry in the test with OV90, in the test with PA-1 and with SKOV3 was “inactive” throughout.

On to `c1ccc2sc(SN3CCOCC3)nc2c1`, for which the max response in the test on NIH3T3 is 0.685%. The outcome in the test with HACAT and with HEK293T [1] was inactive. Moreover, the Potency entry with MCC-13, with MKL-1, in the test with MKL-2, in the test with UISO, with WaGa and in the test on C33A was “inactive” throughout. Besides, the Potency entry in the test with CAOV3, with CASKI, in the test with Es-2, in the test with HeLa, with Hek293T [2] and in the test on JEG-3 was “inactive” each time. Further, the Potency result in the test on OV90 and in the test with PA-1 was “inactive” throughout.

On to `CC(=O)SCC(CC(=O)c1ccc(C)cc1)C(=O)O` (stereo not given), for which the max response with NIH3T3 is -1.54%. The outcome in the test on HEK293T [1] was inactive. In addition, the Potency result in the test on MCC-13, in the test with MKL-1, in the test on MKL-2, in the test on UISO, in the test on WaGa and in the test on C33A was “inactive” each time. The Potency result with CAOV3, with Es-2, in the test with HeLa, in the test with Hek293T [2], with JEG-3 and in the test on OV90 was “inactive” throughout.

As to `CCCCCCCC/C=C/C(=O)O`, the max response in the test on NIH3T3 is 2.83%. The molecule was classed as inactive with HACAT. Moreover, the Potency result in the test with MCC-13, in the test with MKL-1, with MKL-2, in the test on UISO, in the test with WaGa and with C33A was “inactive” in each case. For the same molecule, the Potency result with CAOV3, in the test on CASKI, in the test on Es-2, with HeLa, with Hek293T [2] and in the test with JEG-3 was “inactive” throughout. Moreover, the Potency result in the test on OV90, in the test on PA-1 and in the test with SKOV3 was “inactive” each time.

As to `CC(C)OC(=O)c1cc(C(=O)OC(C)C)cc([N+](=O)[O-])c1`, the max response in the test on NIH3T3 was -2.82%. Moreover, the outcome in the test with HACAT was “inactive [at 92 µM]”. In addition, the Potency entry in the test on MCC-13, with MKL-1, in the test on MKL-2, with UISO, with WaGa and in the test with C33A was “inactive” throughout. For the same molecule, the Potency result in the test on CAOV3, in the test on CASKI, in the test on Es-2, in the test with HeLa, with Hek293T [2] and in the test with JEG-3 was “inactive” in each case. For the same molecule, the Potency result in the test with OV90 and in the test on PA-1 was “inactive” throughout.
